Experimental findings from PubChem BioAssay are described below.

Active and inactive are the calls of the source.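 The calls were made as follows, unless noted: active = fluorescence slope higher than the sample average by over 3 SD (cut at about -0.22 in these data, passing the limit was not always enough); inactive = the rest.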

A short description of experiment [1]: inhibitors of TNFa-induced NFkB p65 translocation, primary screen, imaging, HUVEC, MLSMR starter and 10KST1 sets (AID 438;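 active = inhibition above 20% together with a positive visual image hit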;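 also: compound added about 3h40 before a 20 min TNFalpha stimulation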;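 as to inhibition: signal is the nuclear over cytoplasmic p65 intensity ratio per well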). The conditions noted are these: HUVEC TNFa-induced p65 nuclear translocation; cell count: measured here: nuclei count (cytotoxicity indicator), at 2.08 µM; inhibition: at 2 µM, stronger effect = higher value, 0% TNFa-plus-vehicle, 100% no-TNFa wells.

The nature of experiment [2]: reduction of polyQ htt aggregates in cells – imaging, exon1htt(103Q)mCFP cells, high-content imaging, primary screen (AID 483;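 active = visual image review flags a hit and inhibition of aggregation exceeds 20%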;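 also: compound exposure lasted 3 days before fixation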;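 as to nuclei count: percent of the per-plate median nuclei count of sample wells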). The settings on record: exon1htt(103Q)mCFP cell line, aggregate imaging, at 2 µM; inhibition of aggregation: stronger effect = higher value; nuclei count: measured here: cell count, toxicity.
Experiment [3] can be described thus: endothelial E-selectin expression blockers – imaging, HUVEC, immunofluorescence, MLSMR starter and 10KST1 sets, primary screen (AID 487;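 active = visually confirmed hit in the image check and inhibition above 20%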;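 as to inhibition: signal is fraction of cell area covered by stained E-selectin grains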;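 as to nuclei count: 100% = median nuclei count of all wells on the same plate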). The settings on record: HUVEC TNFalpha-induced E-selectin immunofluorescence imaging, at 2 µM; inhibition: stronger effect = higher value; nuclei count: measured here: cell number, toxicity.
Experiment [4] deals with Voltage-gated potassium channel subunit beta-2 (Rattus norvegicus) (UniProt P62483). Nature of the experiment: inhibitors of rat Kvbeta2 reductase activity – biochemical, NADPH fluorescence, primary screen (AID 622).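 Also: slope of raw intensity against log time taken from 70 to 1610 s.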 The conditions noted are these: recombinant KvBeta, 4-cyanobenzaldehyde reduction, at 10 µM, stronger effect = higher value.
The target is the same in experiment [5]. Description: enhancers of rat Kvbeta2 NADPH turnover – biochemical, NADPH fluorescence, primary screen (AID 623;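 active = NADPH fluorescence slope more negative than the mean of all samples by about 3 SD, 99.7% confidence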;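 also: fluorescence intensity change per second fitted from 20 to 320 s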). The settings on record: Recombinant KvBeta, NADPH fluorescence decrease slope, 10 min; at 10 µM; stronger effect = lower value.
For experiment [6], the target named is Alpha-2C adrenergic receptor (Homo sapiens) (UniProt P18825). Nature of the experiment: compounds altering alpha2C-coupled GIRK flux – cell-based, HEK293 alpha2C/GIRK1/2, thallium flux, primary screen (AID 624;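 active = fluorescence slope after compound addition differing from the mean of all screened samples at 99.7% confidence, in either direction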;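 also: slope of fluorescence ratio to pre-addition baseline per second over 15 to 24 s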). The settings on record: thallium flux BTC fluorescence, at 10 µM, actives lie on both sides.
Experiment [7] in a line: blockers of RIG-like receptor reporter activation – cell-based, Sendai virus stimulus, luciferase, 10K MLSCN set, TLR/RLR signaling modifier project, primary screen (AID 602276;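 active = inhibition at or above 50% at 10 µM; inactive = inhibition below 50%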;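 also: firefly luciferase from ISG56 promoter only with Renilla not read in this screen; 0% = Sendai virus plus DMSO and 100% = medium plus DMSO without virus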). The conditions noted are these: HEK293 RL24 IRF3 luciferase reporter, at 10 µM, stronger effect = higher value.
Experiment [8] in a line: TLR3 IRF3 reporter activation blockers – cell-based, poly I:C stimulus, luciferase, 10K MLSCN set, primary screen (AID 602277;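 active = inhibition of the reporter signal at or above 50%; inactive = inhibition below 50%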). The settings on record: HEK293-TLR3 RL24 IRF3 luciferase reporter, at 10 µM, stronger effect = higher value. (A reporter such as luciferase makes a cellular process visible.)

Usually inhibition stands for the relative decrease from the control value, in per cent.

Sequence of Alpha-2C adrenergic receptor (Homo sapiens) (P18825 whole entry, looked up): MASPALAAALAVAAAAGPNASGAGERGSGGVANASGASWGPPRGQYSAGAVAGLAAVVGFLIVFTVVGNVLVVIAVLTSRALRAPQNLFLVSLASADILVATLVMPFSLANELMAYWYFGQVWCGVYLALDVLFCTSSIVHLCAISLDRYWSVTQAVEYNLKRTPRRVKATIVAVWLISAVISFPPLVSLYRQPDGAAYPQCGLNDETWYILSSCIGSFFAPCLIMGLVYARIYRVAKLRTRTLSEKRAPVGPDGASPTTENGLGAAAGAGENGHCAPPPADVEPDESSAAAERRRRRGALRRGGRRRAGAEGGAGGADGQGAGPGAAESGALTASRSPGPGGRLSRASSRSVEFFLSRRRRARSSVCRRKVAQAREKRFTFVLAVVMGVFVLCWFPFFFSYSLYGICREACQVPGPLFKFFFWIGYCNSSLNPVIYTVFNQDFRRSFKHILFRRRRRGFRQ
Sequence of Voltage-gated potassium channel subunit beta-2 (Rattus norvegicus) (P62483 whole entry, looked up): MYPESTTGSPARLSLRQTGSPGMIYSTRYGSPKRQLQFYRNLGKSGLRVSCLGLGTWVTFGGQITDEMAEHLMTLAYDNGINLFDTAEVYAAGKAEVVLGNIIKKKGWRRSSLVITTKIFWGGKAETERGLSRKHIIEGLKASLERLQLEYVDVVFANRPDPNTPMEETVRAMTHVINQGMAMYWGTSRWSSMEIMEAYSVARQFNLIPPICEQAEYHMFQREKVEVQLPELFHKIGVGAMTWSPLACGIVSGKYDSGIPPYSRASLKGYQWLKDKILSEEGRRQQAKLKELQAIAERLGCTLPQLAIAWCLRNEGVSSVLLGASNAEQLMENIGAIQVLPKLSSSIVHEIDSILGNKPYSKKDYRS

Turning to `CN(C)c1ccc(-c2nn3c(-c4ccc(Cl)cc4Cl)nnc3s2)cc1`, the cell count in experiment [1] came out at 321. The inhibition is 2.6% (inactive) in experiment [1], 42.5% (inactive) in experiment [3], -25.6% (inactive) in experiment [7] and 55.1% (active) in experiment [8]. In addition, the inhibition of aggregation in experiment [2] was -10.5% (inactive). Moreover, the values for the nuclei count in experiment [2] and in experiment [3] were 98.2% and 96.6%, respectively. In addition, the fluorescence slope in experiment [4] was -0.552 (inactive). Also, the NADPH fluorescence slope in experiment [5] was -3.3e-05 (inactive). The slope in experiment [6] was 0.00528 (inactive).
Turning to `CS(=O)(=O)C1=C(O)C(=O)N(c2ccccc2)C1c1ccccc1` (centres undefined), in experiment [1], the cell count was determined as 415. The inhibition is -6% (inactive) in experiment [1], -41.9% (inactive) in experiment [3], -1.92% (inactive) in experiment [7] and 26.4% (inactive) in experiment [8]. Besides, in experiment [2], the inhibition of aggregation was -10.4% (inactive). The nuclei count in experiment [2] is 103%; in experiment [3], 132%. For the same compound, the fluorescence slope in experiment [4] is -0.439 (inactive). For the same compound, the NADPH fluorescence slope in experiment [5] was 1.7e-05 (inactive). The slope in experiment [6] was 0.00632 (inactive).
With `COc1ccc(N2CCN(CCNC(=O)CCS(=O)(=O)c3cccc4nsnc34)CC2)cc1`, in experiment [1], the cell count worked out at 747. The inhibition in experiment [1] was -6.4% (inactive); in experiment [3], 15% (inactive); in experiment [7], 16.8% (inactive); in experiment [8], 15.8% (inactive). Also, the inhibition of aggregation in experiment [2] was -23% (inactive). Further, the nuclei count in experiment [2] is 101%; in experiment [3], 109%. In addition, in experiment [4], the fluorescence slope is -0.598 (inactive). Besides, the NADPH fluorescence slope in experiment [5] is -3.9e-05 (inactive). Besides, in experiment [6], the slope is 0.00466 (inactive).
`CC1(C)Oc2ccc3ccc(=O)oc3c2C(N2CCCCC2)C1O` (centres undefined): the cell count in experiment [1] was 329. Besides, the inhibition in experiment [1] was -4.5% (inactive); in experiment [3] it was -30.2% (inactive); in experiment [7], 18.2% (inactive); in experiment [8], 33.6% (inactive). In experiment [2], the inhibition of aggregation is 15% (inactive). In addition, the nuclei count in experiment [2] was found to be 94.7%; in experiment [3], 104%. In addition, the fluorescence slope in experiment [4] was -0.34 (inactive). Also, the NADPH fluorescence slope in experiment [5] was 1.2e-05 (inactive). Also, the slope in experiment [6] is 0.00144 (inactive).
For `O=C(NCCc1c[nH]c2ccccc12)c1ccc(S(=O)(=O)NCc2ccco2)cc1`, in experiment [1], the cell count came to 398. In addition, the inhibition in experiment [1] was 9.3% (inactive); in experiment [3] it was -42.9% (inactive); in experiment [7], 15.3% (inactive); in experiment [8], 30.7% (inactive). Also, the inhibition of aggregation in experiment [2] was 14.7% (inactive). Further, the nuclei count was found to be 89.6% in experiment [2] and 98.6% in experiment [3]. Further, the fluorescence slope in experiment [4] is -0.578 (inactive). In experiment [5], the NADPH fluorescence slope is -2.7e-05 (inactive). In addition, in experiment [6], the slope was 0.00486 (inactive).
On to `Nc1nonc1N1CCCCC1`, for which, in experiment [1], the cell count was 437. In addition, the inhibition in experiment [1] is -8.1% (inactive); in experiment [3] it was 27.5% (inactive); in experiment [7] it was 4.11% (inactive); in experiment [8], 26.3% (inactive). The inhibition of aggregation in experiment [2] was -6.7% (inactive). Besides, the nuclei count in experiment [2] amounted to 107%; in experiment [3] it was 104%. The fluorescence slope in experiment [4] was -0.474 (inactive). Besides, the NADPH fluorescence slope in experiment [5] is -4.6e-05 (inactive). For the same compound, the slope in experiment [6] was 0.00308 (inactive).
Consider `CCCCC(NS(=O)(=O)c1ccc(OC)cc1)C(=O)O` (centres undefined), for which the cell count in experiment [1] is 386. Moreover, the inhibition in experiment [1] was 8.8% (inactive); in experiment [3] it was -31.9% (inactive); in experiment [7], 7.54% (inactive); in experiment [8], 39% (inactive). The inhibition of aggregation in experiment [2] is -16.5% (inactive). For the same compound, the results for the nuclei count in experiment [2] and in experiment [3] were 108% and 118%, respectively. In addition, in experiment [4], the fluorescence slope is -0.448 (inactive). Also, the NADPH fluorescence slope in experiment [5] is -4e-05 (inactive). Moreover, the slope in experiment [6] is 0.0033 (inactive).
Take `O=C(O)c1ccc2c(c1)N(Cc1ccccc1F)C(=O)c1ccccc1S2=O` (centres undefined): the cell count in experiment [1] came to 585. The inhibition in experiment [1] is -1.2% (inactive); in experiment [3], -49.8% (inactive); in experiment [7] it was 11.3% (inactive); in experiment [8], 7.14% (inactive). In addition, in experiment [2], the inhibition of aggregation was 17.9% (inactive). Besides, the nuclei count in experiment [2] came to 64.2%; in experiment [3] it was 107%. The fluorescence slope in experiment [4] was -0.537 (inactive). Further, the NADPH fluorescence slope in experiment [5] was -5.5e-07 (inactive). For the same compound, the slope in experiment [6] was 0.0062 (inactive).
On to `COc1ccc(CNC(=O)c2cc3c(=O)n4ccccc4nc3n(Cc3ccco3)c2=N)cc1`, for which the cell count in experiment [1] is 666. In addition, the inhibition in experiment [1] was -7.8% (inactive); in experiment [3], -30.5% (inactive); in experiment [7] it was 14.5% (inactive); in experiment [8] it was 20.4% (inactive). The inhibition of aggregation in experiment [2] was -28.6% (inactive). The nuclei count stood at 127% in experiment [2] and 113% in experiment [3]. Also, the fluorescence slope in experiment [4] was -0.597 (inactive). Further, the NADPH fluorescence slope in experiment [5] was -6e-07 (inactive). For the same compound, the slope in experiment [6] was 0.0063 (inactive).
For the compound `O=C(O)C1CC=CCC1C(=O)Nc1cc(Cl)ccc1Cl` (centres undefined), the cell count in experiment [1] worked out at 389. The inhibition is 4.2% (inactive) in experiment [1], 5.3% (inactive) in experiment [3], -11.2% (inactive) in experiment [7] and 1.01% (inactive) in experiment [8]. The inhibition of aggregation in experiment [2] was -1.2% (inactive). Further, the nuclei count came out at 98.5% in experiment [2] and 102% in experiment [3]. The fluorescence slope in experiment [4] was -0.505 (inactive). The NADPH fluorescence slope in experiment [5] is -2.3e-05 (inactive). The slope in experiment [6] is 0.00676 (inactive).
In the case of `CCOC(=O)CSc1nnc(NC(=O)c2cccc(S(=O)(=O)N3CCCCC3)c2)s1`, the cell count in experiment [1] was determined as 626. In addition, the inhibition in experiment [1] was -1.1% (inactive); in experiment [3], 20.8% (inactive); in experiment [7] it was 12.1% (inactive); in experiment [8], 26.3% (inactive). Besides, the inhibition of aggregation in experiment [2] was -6.5% (inactive). Also, the values for the nuclei count in experiment [2] and in experiment [3] were 107% and 102%, respectively. Further, in experiment [4], the fluorescence slope was -0.37 (inactive). The NADPH fluorescence slope in experiment [5] was -9.8e-06 (inactive). Further, the slope in experiment [6] was 0.00424 (inactive).
`CC1=C(C(=O)OCC(C)C)C(c2cc3c(cc2Br)OCO3)NC(=O)N1C` (centres undefined): the cell count in experiment [1] was 425. Further, the inhibition in experiment [1] was -3.6% (inactive); in experiment [3], -103% (inactive); in experiment [7], 11.4% (inactive); in experiment [8], 34.6% (inactive). In experiment [2], the inhibition of aggregation is -13.3% (inactive). Besides, the results for the nuclei count in experiment [2] and in experiment [3] were 98.5% and 118%, respectively. The fluorescence slope in experiment [4] is -0.44 (inactive). Besides, the NADPH fluorescence slope in experiment [5] is -3.6e-05 (inactive). The slope in experiment [6] was 0.00323 (inactive).
As to `C=CCn1c(=O)c2ccccc2n2c(SCC(=O)Nc3cc(C)on3)nnc12`, the cell count in experiment [1] came to 469. Further, the inhibition in experiment [1] was -22.4% (inactive); in experiment [3] it was -50.6% (inactive); in experiment [7], 3.33% (inactive); in experiment [8] it was 5.94% (inactive). For the same compound, the inhibition of aggregation in experiment [2] was -23.3% (inactive). In addition, the nuclei count is 113% in experiment [2] and 153% in experiment [3]. Further, the fluorescence slope in experiment [4] was -0.605 (inactive). Besides, the NADPH fluorescence slope in experiment [5] is -4.3e-05 (inactive). Besides, in experiment [6], the slope was 0.00622 (inactive).
As for `CC1Cc2nc(SCC(=O)Nc3ccc4c(c3)OCO4)n(-c3ccc(F)cc3)c(=O)c2S1` (centres undefined), in experiment [1], the cell count was found to be 680. For the same compound, the inhibition was -23.4% (inactive) in experiment [1], -32.8% (inactive) in experiment [3], -0.186% (inactive) in experiment [7] and 51.2% (active) in experiment [8]. For the same compound, the inhibition of aggregation in experiment [2] is -2.5% (inactive). Besides, the nuclei count was found to be 102% in experiment [2] and 107% in experiment [3]. The fluorescence slope in experiment [4] is -0.401 (inactive). Moreover, the NADPH fluorescence slope in experiment [5] was -6.4e-05 (inactive). Besides, in experiment [6], the slope was 0.00514 (inactive).
